BoNT-A LC inh2 = BoNT/A light chain protease inhibitors, primary screen, biochemical, flow cytometry, MLPCN library. multiplex microsphere protease substrate cleavage. inhibition, % at 10 µM. hit rate 0.17% among 360,000; further: plate controls were buffer without enzyme for full effect and enzyme alone for no effect
Autofluor counter = compound fluorescence in toxin protease inhibitor counterscreen. compound autofluorescence counterscreen, microsphere flow cytometry; active compounds read high. fluorescence intensity (test concentration not listed). hit rate 3.1% among 360,000. AID 624483; in the data active means fluorescence intensity above about 16000; inconclusive means no clear call, values can overlap the other calls
Anthrax LF prot = Bacillus anthracis LF protease inhibitors, primary screen, biochemical, multiplex microsphere, MLPCN library | Lethal factor (Bacillus anthracis), P15917 | multiplex microsphere protease cleavage assay | inhibition, % at 10 µM | hit rate 0.12% among 360,000; further: plate controls were buffer without enzyme for full effect and enzyme alone for no effect
Target sequence (P15917 whole entry, looked up): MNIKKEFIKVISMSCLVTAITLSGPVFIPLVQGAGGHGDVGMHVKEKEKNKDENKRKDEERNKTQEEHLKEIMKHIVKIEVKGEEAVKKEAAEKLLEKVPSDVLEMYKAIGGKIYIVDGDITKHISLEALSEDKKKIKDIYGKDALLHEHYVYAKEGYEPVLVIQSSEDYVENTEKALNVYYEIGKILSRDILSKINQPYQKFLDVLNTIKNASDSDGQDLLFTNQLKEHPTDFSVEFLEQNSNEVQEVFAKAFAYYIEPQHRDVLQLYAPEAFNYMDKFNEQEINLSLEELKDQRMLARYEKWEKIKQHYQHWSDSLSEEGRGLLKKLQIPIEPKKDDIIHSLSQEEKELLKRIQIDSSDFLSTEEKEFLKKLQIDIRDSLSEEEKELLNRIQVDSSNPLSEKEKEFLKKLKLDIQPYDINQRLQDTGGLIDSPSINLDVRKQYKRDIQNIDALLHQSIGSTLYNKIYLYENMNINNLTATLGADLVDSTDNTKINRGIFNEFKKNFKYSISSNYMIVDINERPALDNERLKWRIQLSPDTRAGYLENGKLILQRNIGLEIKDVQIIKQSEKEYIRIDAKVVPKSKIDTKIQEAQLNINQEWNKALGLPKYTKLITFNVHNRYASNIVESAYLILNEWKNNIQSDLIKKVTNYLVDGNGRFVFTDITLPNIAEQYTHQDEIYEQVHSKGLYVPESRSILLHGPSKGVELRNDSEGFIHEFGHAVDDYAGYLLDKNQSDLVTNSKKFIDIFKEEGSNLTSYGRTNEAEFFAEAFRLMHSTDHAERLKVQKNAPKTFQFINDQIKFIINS
CCHFV vOTU inh = CCHFV vOTU protease inhibitors, primary screen, biochemical, Pep-AMC substrate, fluorescence | inhibition, % at 11.5 µM | Crimean-Congo hemorrhagic fever virus L polyprotein viral ovarian tumor (vOTU) protease … | hit rate 0.55% among 370,000; in the data active means inhibition above about 30%; further: 0% = vehicle wells with enzyme and 100% = no enzyme wells
BoNT F protease = BoNT/F light chain protease inhibitors, primary screen, biochemical, flow cytometry, MLPCN library | inhibition, % at 10 µM | hit rate 0.22% among 360,000 | Multiplex microsphere protease cleavage assay | Botulinum neurotoxin type F light chain protease (Clostridium botulinum) | AID 588497, 2011; in the data active means inhibition above about 35%, passing the limit was not always enough; inconclusive means no clear call, values can overlap the other calls; further: plate controls were buffer without enzyme for full effect and enzyme alone for no effect
SARS 3CLpro inh = SARS-CoV 3CLpro protease inhibitors, primary screen, biochemical, quenched FRET. Replicase polyprotein 1ab (Severe acute respiratory syndrome coronavirus), P0C6X7. hit rate 0.14% among 290,000. AID 1706, 2009. inhibition, % at 6 µM. recombinant SARS-CoV 3CLpro, quenched FRET peptide cleavage; in the data active means inhibition above about 12%
* = called active by the depositor; u = inconclusive; x = not tested or not shown. Most compounds without a hit are left out; they make up all but 3.9% or so of the library. Unless noted, no stated cut-off is given here; in the data, active means inhibition above about 30%; inconclusive means no clear call, values can overlap the other calls; inactive means below that.

SMILES | BoNT-A LC inh2 | Autofluor counter | Anthrax LF prot | CCHFV vOTU inh | BoNT F protease | SARS 3CLpro inh
Clc1ccccc1N1CCN(Cc2ccc3c(c2)OCO3)CC1 | 2 | 3384 | 13 | 0 | 32 | -1
Cc1ccccc1-c1nnc(SCC(=O)Nc2cccc(C)c2C)o1 | u | 19363* | -3 | -4 | 5 | 2
CC(C)OCCCNS(=O)(=O)c1ccc2c(c1)oc(=O)n2C | 0 | 5787 | 5 | -4 | 0 | -5
Cc1onc(-c2ccccc2Cl)c1C(=O)Nc1ccc(OCC(=O)N2CCOCC2)cc1 | 0 | 16183* | -1 | 0 | -2 | -1
Cc1nnn(C23C[C@@H]4C[C@@H](CC(C(=O)N5CCN(c6ccccc6)CC5)(C4)C2)C3)n1 | 0 | 3837 | -15 | -4 | u | -1
CCCCNC(=O)C1(C(=O)c2ccc(OC)cc2)CC(c2ccccc2C(F)(F)F)=NO1 (stereo not drawn) | x | x | x | 8 | x | x
COc1cccc(NC(=O)C2(C)CCN2C(=O)C2CCCCC2)c1 (stereo not drawn) | 0 | 3382 | -5 | 3 | 13 | x
Cc1nn(Cc2ccc(Cl)cc2Cl)c(C)c1NC(=O)CCl | u | 19112* | 0 | 3 | 4 | 0
CCOC(=O)C1=CCN(S(=O)(=O)c2ccccc2F)C1c1cccc(F)c1 (stereo not drawn) | 0 | 5371 | -3 | -4 | -4 | x
COc1ccc(CNC(=O)COc2ccc([N+](=O)[O-])cc2)cc1 | 2 | 19432* | -9 | -2 | 5 | -1
Cc1cccc(NC(=O)CSc2nnc([C@@H](N)Cc3ccccc3)o2)c1C | 1 | 9722 | -7 | -6 | 1 | 0
CCOc1ccc(C2C(C#N)=C(N)SC(N)=C2C#N)c(OCC)c1 | 44* | 22485* | 25 | 5 | u | 2
COc1ccc(N=C2SC(CC(=O)Nc3ccc(OC)cc3OC)C(=O)N2C)cc1 (stereo not drawn) | 3 | 20859* | -2 | -1 | 5 | 0
COc1ccc(CCC(=O)Nc2ccc(Br)cn2)cc1 | u | 24589* | -1 | -8 | -4 | 0
CCn1c(=O)c2ccccc2n2c(SCC(=O)N3CCCc4ccccc43)nnc12 | -4 | 24095* | -3 | -7 | -6 | 2
O=C(NNc1ccc([N+](=O)[O-])cc1)C12CC3CC(CC(C3)C1)C2 | -1 | 20243* | 0 | 9 | -3 | 2
CCc1cccc(NC(=O)C2CC2c2ccccc2)c1 (stereo not drawn) | 0 | 4084 | 10 | -1 | 36* | 5
CCOc1ccc(NC(=O)N2CCC(c3ccc(C)cc3)C2)cc1 (stereo not drawn) | -1 | 22970* | -4 | 7 | 1 | 6
CCCS(=O)(=O)c1nc(S(=O)(=O)c2ccc(C)cc2)c(N2CCN(CC)CC2)s1 | -1 | 4727 | -1 | -9 | 9 | 1
CCOc1nc(-c2ccc(OC)cc2)ccc1-c1noc(C)n1 | u | 21728* | -2 | -23 | -4 | -7
Cc1c(Cl)cccc1NC(=O)CC(Cc1ccccc1)C(=O)O (stereo not drawn) | -2 | 3577 | -3 | -6 | 32 | 1
CCC(C)Nc1c([N+](=O)[O-])cc(C)cc1[N+](=O)[O-] (stereo not drawn) | u | 24719* | -3 | -10 | -7 | 3
C[C@H](N)c1nnc(SCc2ccc(Cl)cc2Cl)o1 | -5 | 25593* | -4 | 16 | -10 | 6
COc1cc2c(cc1OC)CN(C(=O)CCOc1ccccc1)CC2 | 1 | 3694 | -2 | -5 | 11 | 0
CC(C)n1nnnc1-c1cccc(Cl)c1 | 7 | 17953* | -20 | -3 | 8 | 2
SMILES | BoNT-A LC inh2 | Autofluor counter | Anthrax LF prot | CCHFV vOTU inh | BoNT F protease | SARS 3CLpro inh
CCOC(=O)N(c1ccccc1)P1(=S)OCC(C)O1 (stereo not drawn) | -1 | 20958* | 0 | -14 | -3 | 2
CC1(C)C(=O)OC(c2ccc([N+](=O)[O-])cc2)C(C)(C)C1=O (stereo not drawn) | -2 | 3733 | -3 | -9 | 9 | -2
O=C(CC1SC(=O)N(c2ccccc2)C1=O)Nc1ccccc1 (stereo not drawn) | 1 | 21831* | -3 | 11 | -4 | -1
NC(=O)c1ccc(NC(=O)COc2ccc([N+](=O)[O-])cc2Cl)cc1 | 0 | 4001 | -4 | 6 | -1 | 0
COc1ccccc1C(=O)NCCNC(=O)c1ccc(C)nc1 | 1 | 5407 | -2 | -3 | 1 | -4
O=C(CSc1nc2ccccc2c(=O)n1CCCC(=O)N1CCCC1)NCc1ccco1 | 0 | 23337* | -2 | -7 | -1 | -5
O=C(N1CCOCC1)C(F)(F)C(F)(F)C(F)(F)C(F)(F)C(=O)N1CCOCC1 | u | 20612* | 0 | -3 | 0 | -2
COC(=O)c1ccc(NC(=O)COC(=O)C2=NN(c3ccccc3)C(=O)CC2)cc1 | -4 | u | -1 | -5 | u | x
CCCOc1ccc(OCCNC2CCCC2)cc1 | 0 | 20118* | 0 | -4 | 0 | 7
CC(C)C(=O)Nc1ccc(-c2nnc(-c3ccccc3)o2)cc1 | 2 | 2842 | -21 | -3 | -15 | -2
Cc1nnsc1NC(=O)OCc1ccc(Cl)cc1Cl | 0 | 2904 | 1 | 11 | -1 | -1
CCC1CCCCN1c1nc(-c2cccc(OC)c2O)nc2ccccc12 (stereo not drawn) | -3 | 16896* | -6 | 4 | -4 | 2
CC1(C)C(C(N)=O)C(=O)NC(=O)C1C(N)=O (stereo not drawn) | 0 | 4178 | -6 | 5 | -9 | x
Cc1ccc(P(=O)(CO)c2ccc(C)cc2)cc1 | -1 | 16417* | -1 | -6 | -3 | 0
COc1ccc(OC)c(NC(=O)c2ccc(S(=O)(=O)N3CCN(C)CC3)cc2)c1 | 0 | 22427* | -1 | -7 | -2 | -3
CCN(CC)S(=O)(=O)c1cccc(C(=O)Nc2ccc(C#N)cc2)c1 | -1 | 16843* | 0 | 6 | -4 | -2
COc1ccc2[nH]c(-c3ccccc3)cc2c1 | -1 | 4047 | -9 | -34 | -4 | 1
CN(C)S(=O)(=O)N1CCc2ccccc21 | 1 | 4560 | -4 | 5 | -10 | 2
CSc1nnc(SCC(=O)NC(=O)c2ccccc2)s1 | -3 | 6714 | -2 | 1 | -15 | x

Screening data from PubChem BioAssay.
